Test results reported in PubChem BioAssay (NCATS).
Records with an inconclusive call do not appear. Active and inactive are the calls of the source. The call rests on the fitted dose curve; in most records, active means well fitted curve in the direction sought with a large enough effect; inconclusive means small, poorly fitted or top-dose-only effect, or another doubt; inactive means no such curve, though single readings can be large; an effect the other way counts as inactive or inconclusive.

Legend:
[1] = molecular target: Cellular tumor antigen p53 (Homo sapiens) (UniProt P04637); assay: Primary qHTS for small molecule compounds that upregulate eGFP-tagged delta133p53alpha (in N-terminal) cells. (AID 2060322); conditions: NCI-H358 eGFP-delta133p53alpha fluorescence, 24 h; activation: stronger effect = higher value;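 further: cells pre-induced with doxycycline then dosed without doxycycline; series mostly up to about 56 µM; 0% = DMSO vehicle and 100% = reference activator; nearly all actives have a fitted effect of over 75% in size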
Method in brief: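 NCI-H358 cells pre-induced 24 h with 10 ng/ml doxycycline for eGFP-delta133p53alpha, plated dox-free and exposed 24 h at 37C to titrated compounds. Fixed, Hoechst-stained; gated GFP peak intensity by laser scanning cytometry, normalized to DMSO (0%) and 57.5 uM 5-azacytidine (100%).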

[2] = molecular target: Aldehyde dehydrogenase, mitochondrial (Homo sapiens) (UniProt P05091); assay: qHTS for Inhibitors of the Aldehyde Dehydrogenase Family (ALDH2) Primary screen (AID 2061308);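 further: plate controls were vehicle for no effect and reference inhibitor for full effect; nearly all actives have a fitted effect of over 55% in size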
[3] = molecular target: Retinaldehyde dehydrogenase 3 (Homo sapiens) (UniProt P47895); assay: qHTS for Inhibitors of the Aldehyde Dehydrogenase Family (ALDH1A3) Primary screen (AID 2061315);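 further: plate controls were DMSO vehicle for no effect and reference inhibitor for full effect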

Chain of Cellular tumor antigen p53 (Homo sapiens) (P04637 whole entry, looked up): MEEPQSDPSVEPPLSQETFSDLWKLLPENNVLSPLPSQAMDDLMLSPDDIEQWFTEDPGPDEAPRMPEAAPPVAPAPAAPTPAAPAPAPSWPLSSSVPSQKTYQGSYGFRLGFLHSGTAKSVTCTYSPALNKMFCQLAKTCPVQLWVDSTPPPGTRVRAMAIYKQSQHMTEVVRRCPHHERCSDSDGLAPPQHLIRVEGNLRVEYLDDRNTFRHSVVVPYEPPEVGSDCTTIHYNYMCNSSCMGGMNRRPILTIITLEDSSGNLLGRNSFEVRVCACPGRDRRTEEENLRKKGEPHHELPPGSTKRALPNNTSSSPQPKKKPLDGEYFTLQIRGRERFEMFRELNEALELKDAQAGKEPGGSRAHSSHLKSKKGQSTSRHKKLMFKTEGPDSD

CC1C(=O)OCC2=CC[N+]3([O-])CCC(OC(=O)C(C)(O)C1(C)O)C23 (stereo not given)
inactive: activation [1] 24.1% | Potency [2] | Potency [3]

C=C(COC(=O)C(O)C(O)CN)C12OC1C1(C)C(=CC2=O)C(O)C(O)CC1C (stereo not given)
inactive: activation [1] -7.63% | Potency [2] | Potency [3]

Cc1noc(-c2ccc(-c3ccc(CC(=O)O)cc3)cc2)c1NC(=O)O[C@H](C)c1ccccc1
inactive: activation [1] -1.79% | Potency [2] | Potency [3]

CC1(C)CC[C@]2(C(=O)OC3OC(CO)C(O)C(O)C3O)CC[C@]3(C)C(=CCC4[C@@]5(C)C[C@@H](O)[C@H](OC6OC(C(=O)O)C(O)C(O)C6O)C(C)(C)C5CC[C@]43C)[C@@H]2C1 (stereo not given in full)
inactive: activation [1] -2.29% | Potency [2] | Potency [3]

C=C1C[C@]23C[C@H]1CC[C@H]2[C@@]1(C)CCC[C@@]2(C)C(=O)O[C@@H]([C@@H]3O)[C@@H]12
inactive: activation [1] 12.2% | Potency [2] | Potency [3]

CCCCc1nc(C)c(CC(=S)N(C)C)c(=O)n1Cc1ccc(-c2ccccc2-c2nn[nH]n2)cc1
inactive: activation [1] 18.1% | Potency [2] | Potency [3]

C=CC(C)(CC/C=C(\C)CC/C=C(\C)CC(O)/C=C(\C)C(=O)O)O[C@@H]1O[C@H](CO)[C@@H](O)[C@H](O)[C@H]1O[C@@H]1O[C@H](CO)[C@@H](O)[C@H](O)[C@H]1O (stereo not given in full)
inactive: activation [1] -12.2% | Potency [2] | Potency [3]

CC(=O)OCC1=C[C@H](O)[C@@H]2C(C(=O)O)=CO[C@@H](O[C@@H]3O[C@H](CO)[C@@H](O)[C@H](O)[C@H]3O)[C@H]12
inactive: activation [1] 0.763% | Potency [2] | Potency [3]

COc1cn(-c2ccc(-n3cccn3)cc2F)nc(-c2ccnn2-c2ccccc2)c1=O
inactive: activation [1] 0% | Potency [2] | Potency [3]

COC(=O)CCC1(C)C(C(C)(C)O)C(O)CC2(C)Oc3c(C)c4c(c(OC)c3CC21)C(=O)OC4 (stereo not given)
inactive: activation [1] -3.82% | Potency [2] | Potency [3]

O=C(O)CCc1cc2ccoc2cc1O[C@@H]1O[C@H](CO)[C@@H](O)[C@H](O)[C@H]1O
inactive: activation [1] 6.11% | Potency [2] | Potency [3]

C/C=C(\C)C(=O)O[C@@H]1[C@@H](C)[C@]2(O)[C@@H]3C=C(C)C(=O)[C@H]3CC(CO)=C[C@H]2C2C(C)(C)[C@@]21OC(=O)C(C)CC (stereo not given in full)
inactive: activation [1] -1.79% | Potency [2] | Potency [3]

CC(=O)c1ccc2c(c1)C(O)C(C(C)(C)O)O2 (stereo not given)
inactive: activation [1] -6.11% | Potency [2] | Potency [3]

C=C(C)[C@@H]1CC[C@]2(C(=O)O)CC[C@]3(C)C(CCC4[C@@]5(C)C[C@@H](O)[C@H](O)C(C)(C)C5CC[C@]43C)C12 (stereo not given in full)
inactive: activation [1] -10.7% | Potency [2] | Potency [3]

CC(=O)O[C@@H]1[C@H](O)[C@@H](O[C@@H]2O[C@@H](C)[C@H](O[C@@H]3OC[C@@H](O)[C@H](O[C@@H]4OC[C@@H](O)[C@H](O)[C@H]4O)[C@H]3O)[C@@H](O[C@@H]3O[C@H](CO)[C@@H](O)[C@H](O)[C@H]3O)[C@H]2O)[C@H](OC(=O)[C@]23CCC(C)(C)C[C@H]2C2=CCC4[C@@]5(C)CC[C@H](O[C@@H]6O[C@H](C(=O)O)[C@@H](O)[C@H](O[C@@H]7OC[C@@H](O)[C@H](O)[C@H]7O)[C@H]6O[C@@H]6O[C@H](CO)[C@H](O)[C@H](O)[C@H]6O)[C@@](C)(C=O)C5CC[C@@]4(C)[C@]2(C)CC3)O[C@@H]1C (stereo not given in full)
inactive: activation [1] -9.16% | activity change, negative = inhibition [2] 5.14% [at 11.2 µM] | activity change, negative = inhibition [3] -8.36% [at 11.2 µM]

C=C[C@H]1[C@H](O[C@@H]2O[C@H](CO[C@@H]3OC[C@](O)(CO)[C@H]3O)[C@@H](O)[C@H](O)[C@H]2O)OC=C2C(=O)OCC[C@H]21
inactive: activation [1] 5.36% | Potency [2] | Potency [3]

CC1=CC(=O)CC(C)(C)[C@@]1(O)CC[C@@H](C)O[C@@H]1O[C@H](CO)[C@@H](O)[C@H](O)[C@H]1O
inactive: activation [1] 29.5% | Potency [2] | Potency [3]

CC(=O)O[C@H]1CC[C@]2(C)[C@H]3CC[C@]4(C)Oc5oc(C)cc(=O)c5C[C@H]4[C@]3(C)CC[C@H]2C1(C)C
inactive: activation [1] 0% | Potency [2] | Potency [3]

CC1=C2C3OC(=O)C(C)C3(O)CCC2(C)CCC1 (stereo not given)
inactive: activation [1] 2.68% | Potency [2] | Potency [3]

COc1ccc(S(=O)(=O)N2CCC[C@H]2C(=O)Nc2cc(C)cc(C)c2)cc1
inactive: activation [1] -17.2% | Potency [2] | Potency [3]
